Assay outcomes: PubChem, Buhrlage Lab, Dana-Farber Cancer Institute and Novartis Institutes for BioMedical Research (Cambridge, Mass)
This is a sample that favours compounds with a hit; in the whole collection about 11% have one here.
OTUD3 inh = blocks human OTUD3 ubiquitin-rhodamine cleavage | Q5T2D3 | purified OTUD3, Ub-rhodamine fluorescence, 2 h | inhibition, % at 25 µM | 47,000 tested, 0.7% active | AID 1645858
Target sequence (Q5T2D3 whole entry, looked up): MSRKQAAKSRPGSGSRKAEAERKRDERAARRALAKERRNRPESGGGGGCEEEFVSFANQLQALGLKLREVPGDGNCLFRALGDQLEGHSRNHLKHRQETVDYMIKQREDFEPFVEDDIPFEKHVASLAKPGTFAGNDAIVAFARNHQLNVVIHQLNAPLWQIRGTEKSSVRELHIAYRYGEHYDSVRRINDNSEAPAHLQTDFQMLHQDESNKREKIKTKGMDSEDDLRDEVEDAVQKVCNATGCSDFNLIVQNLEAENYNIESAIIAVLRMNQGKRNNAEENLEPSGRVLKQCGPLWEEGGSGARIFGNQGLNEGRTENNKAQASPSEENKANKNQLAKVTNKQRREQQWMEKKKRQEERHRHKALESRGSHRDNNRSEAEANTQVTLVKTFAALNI
USP30 block = human USP30 deubiquitinase inhibition; purified USP30, Ub-rhodamine cleavage fluorescence; inhibition, % at 25 µM; 47,000 tested, 5.3% active
USP17 block = inhibitors of human USP17 deubiquitinase; A8MUK1; purified USP17, Ub-rhodamine cleavage fluorescence, 3 h; inhibition, % at 50 µM; 47,000 tested, 6.5% active; AID 1645855
USP28 block = blocks human USP28 ubiquitin-rhodamine cleavage; 47,000 tested, 3% active; Q96RU2; purified USP28, Ub-rhodamine cleavage fluorescence, 30 min; inhibition, % at 25 µM; AID 1645857
* marks the source's active call; other numbers are inactive results; / = no result given. Rule as the data show it: active = inhibition above about 30%; inactive = the rest.

SMILES	OTUD3 inh	USP30 block	USP17 block	USP28 block
Cn1nc(CN2CCCCC2)c2c1CN(C(=O)c1cc(F)cc(F)c1)C2	0	-3	-6	-3
CC(NC(=O)Cc1ccccc1Cl)c1nc(-c2cccnc2)n[nH]1 (centres undefined)	6	11	14	14
COc1ccc(S(=O)(=O)N2CCC(Cc3ccccc3)CC2)cc1NC(C)=O	10	35*	21	14
CCc1ccc(NC(=O)CSc2ccc(N3CCC(C(=O)NC4CC4)CC3)nn2)cc1	38*	62*	62*	67*
CC(C(=O)NCCc1ccccc1)n1nc(-c2ccccc2)c2cc(Cl)ccc21 (centres undefined)	34*	55*	48*	18
CC(=O)NC(Cc1ccc(C(C)C)cc1)C(=O)NC1CCN(C(=O)C2CCCCC2)CC1 (centres undefined)	-6	4	-8	-3
COCCN1C(=O)c2ccccc2C(C(=O)Nc2ccccc2)C12CCCC2 (centres undefined)	14	12	13	3
Nc1c(-c2ccc(Cl)cc2)cnc2cc(-c3ccc(Cl)c(Cl)c3)nn12	0	60*	41*	24
COc1ccc(C(=O)N(Cc2ccc(F)cc2)Cc2nc3ccccc3c(=O)[nH]2)cc1	2	5	-6	0
COCCN1CCC2(C1)c1ccccc1S(=O)(=O)N2Cc1ccc(OC)cc1 (centres undefined)	-3	5	-11	-2
O=C(Nc1cc(F)ccc1F)c1cnn2c3c(cnc12)CCCCC3	-8	-52	-13	-14
CC1CS(=O)(=O)N(c2ccc(C(=O)NCc3ccc(F)cc3)cc2)C1=O (centres undefined)	11	17	-1	5
CCC(=O)Nc1ccc(C)n(CC(=O)NC2CCCCC2)c1=O	-1	6	/	-6
CC(OC(=O)c1cc(S(=O)(=O)Nc2ccccc2F)ccc1Cl)C(=O)Nc1ccc([N+](=O)[O-])cc1C(F)(F)F (centres undefined)	5	-8	10	15
Cc1ccc(CNC(=O)C2CC(=O)N(c3ccc(OCC(=O)Nc4ccc(C)cc4C)cc3)C2)cc1 (centres undefined)	13	0	0	-4
COc1cc(C(=O)Nc2ccc(NC(C)=O)cc2)ccc1OCc1ccccc1Cl	11	1	15	4
Cc1nccn1-c1cccc(C2CCCN(C(=O)c3ccn[nH]3)C2)n1 (centres undefined)	-4	1	-2	-11
Cc1nc2cc(C(=O)NCCC3=CCCCC3)ccc2n1-c1cccc(F)c1	6	73*	8	40*
Cc1c(C(=O)NCCc2ccccc2)oc2ccc3c(c12)C(=O)CC1(CCCC1)O3	10	-5	12	16
O=C(COc1ccc(-n2cnnn2)cc1)Nc1cc(Cl)ccc1Oc1ccccc1	7	6	17	20
CCc1cc(=O)n(CC(=O)NCc2ccc(F)cc2)c(N2CCOCC2)n1	12	31*	22	6
O=C(Cn1c(=O)n(CCC(=O)NC2CCCC2)c(=O)c2ccccc21)NCc1ccccc1Cl	11	21	10	-5
CCc1ccc(C(CC(=O)Nc2ccc3c(c2)OCO3)NC(=O)C(F)(F)F)cc1 (centres undefined)	18	16	19	11
COc1ccc(-c2c(NC(=O)c3cc(F)cc(F)c3)n[nH]c2C)cc1OC	14	27	/	13
COc1ccc(C2=C(NCCc3ccc(S(N)(=O)=O)cc3)c3ccccc3C2=O)cc1	0	49*	12	31*
SMILES	OTUD3 inh	USP30 block	USP17 block	USP28 block
COc1ccc2oc(C(=O)Nc3ccc4ccccc4n3)c(C)c2c1	-5	-76	32*	-11
COc1ccc(CNC(=O)c2ccc(-c3cncnc3)nc2)cc1	-1	7	4	0
CCc1cc2c(cc(C(=O)OC)n2CC(=O)Nc2ccc(C)cc2Cl)s1	17	2	53*	1
Cc1ccc(NC(=O)N2C[C@@H]3c4nccn4-c4ccccc4[C@@H]3C2)cc1	-9	0	-15	-18
CCOC(=O)c1ccc(NC(=O)C[n+]2cc(-c3ccc(Cl)cc3)n3c2CCC3)cc1	24	51*	9	35*
CCc1ccccc1NC(=O)CN1C(=O)C2CCCC2=Nc2ccccc21 (centres undefined)	6	10	7	5
O=C(OCc1ccc([N+](=O)[O-])cc1)C1CCN(S(=O)(=O)c2cccc3cccnc23)CC1	18	44*	3	28
Fc1cnc(N2C[C@H](OCc3ccccn3)[C@H]3COC[C@H]32)nc1	-16	-76	-19	-24
CN(C(=O)c1ccc(C(=O)c2ccccc2)cc1)c1nnc(C23CC4CC(CC(C4)C2)C3)s1	16	33*	18	21
Cc1cccc(C(=O)Nc2ccc(N3CCCCC3)c(NC(=O)Nc3ccccc3Cl)c2)c1	-1	-13	-1	-6
CCC(C(=O)N(Cc1nc2nc(C)cc(=O)n2[nH]1)c1ccccc1)c1ccccc1 (centres undefined)	7	22	9	8
